Results reported in ChEMBL document CHEMBL3988442, “University of Dundee, Small-Polar-MMV Screening Library” (2021).
For some of these results: Entries with a potency or affinity are not part of this list.

Key:
Design in all cases: scale not given: direction of the effect not stated beside the values
[1] = molecular target: Protein translocase subunit SecA (Escherichia coli (strain K12)) (UniProt P10408); test: Assay to Identify E. coli SecA ATPase Inhibitors; assay type: functional; conditions: 30 µM
[2] = molecular target: T1, Ubiquitin-activating enzyme e1, putative (Leishmania donovani (strain BPK282A1)) (UniProt E9BSI1); test: Leishmania donovani Ubiquitin Activating Enzyme (LdE1); assay type: functional; conditions: 30 µM
T1 sequence (whole entry): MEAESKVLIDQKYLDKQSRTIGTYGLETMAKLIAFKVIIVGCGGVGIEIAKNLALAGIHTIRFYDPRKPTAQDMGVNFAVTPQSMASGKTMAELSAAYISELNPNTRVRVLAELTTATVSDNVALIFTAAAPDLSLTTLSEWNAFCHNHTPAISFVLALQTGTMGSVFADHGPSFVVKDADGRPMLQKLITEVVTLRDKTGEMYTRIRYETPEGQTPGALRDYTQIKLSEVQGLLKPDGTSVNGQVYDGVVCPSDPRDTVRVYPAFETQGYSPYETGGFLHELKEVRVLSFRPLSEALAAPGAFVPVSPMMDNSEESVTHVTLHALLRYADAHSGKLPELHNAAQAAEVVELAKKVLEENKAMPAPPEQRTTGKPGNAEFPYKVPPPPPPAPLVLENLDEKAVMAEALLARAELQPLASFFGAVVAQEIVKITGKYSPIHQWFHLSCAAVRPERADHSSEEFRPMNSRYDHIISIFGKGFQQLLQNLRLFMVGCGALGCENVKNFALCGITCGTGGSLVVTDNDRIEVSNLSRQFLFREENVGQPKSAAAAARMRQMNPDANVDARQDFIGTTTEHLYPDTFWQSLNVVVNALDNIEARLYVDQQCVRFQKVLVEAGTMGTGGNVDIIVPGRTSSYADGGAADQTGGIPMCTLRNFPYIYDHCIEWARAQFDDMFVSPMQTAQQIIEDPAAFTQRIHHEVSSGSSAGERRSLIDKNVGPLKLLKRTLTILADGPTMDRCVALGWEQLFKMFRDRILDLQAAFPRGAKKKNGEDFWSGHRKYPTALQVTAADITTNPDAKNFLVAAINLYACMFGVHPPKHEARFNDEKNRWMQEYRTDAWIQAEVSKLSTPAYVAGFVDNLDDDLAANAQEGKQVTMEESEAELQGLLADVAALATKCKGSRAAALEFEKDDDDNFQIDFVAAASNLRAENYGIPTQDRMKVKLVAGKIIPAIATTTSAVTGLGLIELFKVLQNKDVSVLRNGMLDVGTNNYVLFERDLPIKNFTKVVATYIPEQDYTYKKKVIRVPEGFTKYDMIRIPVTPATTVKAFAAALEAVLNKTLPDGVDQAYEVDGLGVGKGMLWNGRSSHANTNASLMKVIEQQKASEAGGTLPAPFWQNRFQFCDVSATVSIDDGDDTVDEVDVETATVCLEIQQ

[3] = molecular target: AMP-activated protein kinase, AMPK (Homo sapiens) (UniProt P54646+O43741+P54619+Q9UGJ0+Q9Y478+Q13131+Q9UGI9); test: AMP-dependent Kinase enzyme assay. An in vitro enzyme assay that detects ADP turnover that is directly proportional to AMPK activity. This uses naive AMPK that is activated during the assay with MK-8722; assay type: functional; conditions: 30 µM
[4] = molecular target: Sialic acid-binding Ig-like lectin 9 (Homo sapiens) (UniProt Q9Y336); test: Hs-Siglec9 ALPHAscreen SOP 20170721; conditions: 10 µM
Trypanosoma cruzi = test: Trypanosoma cruzi phosphomannomutase and mannose-1-phosphate guanylyltransferase assay; assay type: functional; conditions: 10 µM
[5] = molecular target: T2, Arginase-2, mitochondrial (Homo sapiens) (UniProt P78540); test: in vitro enzyme assay to detect the production of urea directly proportional to the activity of Arginase II; assay type: functional; conditions: 33.3 µM; note: in the data most compounds retested in dose-response had high values
T2 sequence (whole entry): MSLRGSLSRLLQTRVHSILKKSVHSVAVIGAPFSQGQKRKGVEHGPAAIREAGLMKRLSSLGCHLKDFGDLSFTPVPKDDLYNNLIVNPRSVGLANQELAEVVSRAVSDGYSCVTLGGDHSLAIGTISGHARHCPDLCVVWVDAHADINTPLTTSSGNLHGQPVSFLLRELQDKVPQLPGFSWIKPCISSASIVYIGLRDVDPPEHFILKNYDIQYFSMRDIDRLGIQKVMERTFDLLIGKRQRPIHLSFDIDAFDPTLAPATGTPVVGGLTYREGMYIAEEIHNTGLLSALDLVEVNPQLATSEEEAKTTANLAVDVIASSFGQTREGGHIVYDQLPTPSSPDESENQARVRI

[6] = molecular target: T3, Proteasome subunit beta (Trypanosoma cruzi) (UniProt O96673); test: Trypanosoma cruzi proteasome chymotrypsin-like activity (TcProtChymo) assay.; note: in the data most compounds retested in dose-response had high values; assay type: functional; conditions: 9.37 µM
T3 sequence (whole entry): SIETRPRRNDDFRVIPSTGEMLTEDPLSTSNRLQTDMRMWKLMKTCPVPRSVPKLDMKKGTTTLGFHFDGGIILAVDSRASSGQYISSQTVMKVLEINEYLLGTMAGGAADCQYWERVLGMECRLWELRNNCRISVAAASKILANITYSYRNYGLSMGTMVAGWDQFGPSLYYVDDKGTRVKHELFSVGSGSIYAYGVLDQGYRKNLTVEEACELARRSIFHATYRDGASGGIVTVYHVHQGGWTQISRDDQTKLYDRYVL

Homo sapiens = species: Homo sapiens; test: To identify inhibition of the IFN signalling (Jak-Stat) pathway via expression of an eGFP reporter gene under the control of an IFN-stimulated response element (ISRE) containing MxA promoter.; assay type: functional; conditions: 30 µM
[7] = molecular target: T4, Tyrosyl-tRNA synthetase, putative (Trypanosoma cruzi (strain CL Brener)) (UniProt Q4DSP6); test: Trypanosoma cruzi tyrosyl tRNA synthetase (TcYRS) _High Tyrosine SOP; assay type: functional; conditions: 30 µM; note: in the data most compounds retested in dose-response had high values
T4 sequence (whole entry): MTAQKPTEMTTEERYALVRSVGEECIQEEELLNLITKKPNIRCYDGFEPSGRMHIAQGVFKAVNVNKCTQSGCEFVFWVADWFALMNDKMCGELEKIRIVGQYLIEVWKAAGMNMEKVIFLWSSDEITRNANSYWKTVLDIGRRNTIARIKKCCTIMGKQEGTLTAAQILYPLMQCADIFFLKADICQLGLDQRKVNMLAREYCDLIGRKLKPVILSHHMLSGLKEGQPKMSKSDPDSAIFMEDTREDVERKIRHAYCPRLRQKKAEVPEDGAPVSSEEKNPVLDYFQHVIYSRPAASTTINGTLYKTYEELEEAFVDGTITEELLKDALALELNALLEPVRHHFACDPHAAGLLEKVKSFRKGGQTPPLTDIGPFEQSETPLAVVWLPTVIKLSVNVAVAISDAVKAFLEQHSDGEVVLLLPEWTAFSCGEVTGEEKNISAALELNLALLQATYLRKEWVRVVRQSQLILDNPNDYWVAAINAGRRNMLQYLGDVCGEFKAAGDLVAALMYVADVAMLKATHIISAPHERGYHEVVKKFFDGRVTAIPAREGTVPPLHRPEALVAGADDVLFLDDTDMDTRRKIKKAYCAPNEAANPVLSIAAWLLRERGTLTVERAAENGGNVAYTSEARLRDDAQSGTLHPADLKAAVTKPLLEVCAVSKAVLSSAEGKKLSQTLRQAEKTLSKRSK

[8] = molecular target: T4, Tyrosyl-tRNA synthetase, putative (Trypanosoma cruzi (strain CL Brener)); test: Trypanosoma cruzi tyrosyl tRNA synthetase (TcYRS) SOP; assay type: functional; conditions: 30 µM
[9] = molecular target: Chromo domain-containing protein 1 (Saccharomyces cerevisiae (strain ATCC 204508 / S288c) (Baker's yeast)) (UniProt P32657); test: ScCHD-1 Enzyme Inhibition Assay; assay type: functional; conditions: 30 µM; note: in the data most compounds retested in dose-response had high values
Chromo domain-containing protein 1 (Saccharomyces cerevisiae (strain ATCC 204508 / S288c) (Baker's yeast)), sequence (P32657 whole entry, the tested form may be a part): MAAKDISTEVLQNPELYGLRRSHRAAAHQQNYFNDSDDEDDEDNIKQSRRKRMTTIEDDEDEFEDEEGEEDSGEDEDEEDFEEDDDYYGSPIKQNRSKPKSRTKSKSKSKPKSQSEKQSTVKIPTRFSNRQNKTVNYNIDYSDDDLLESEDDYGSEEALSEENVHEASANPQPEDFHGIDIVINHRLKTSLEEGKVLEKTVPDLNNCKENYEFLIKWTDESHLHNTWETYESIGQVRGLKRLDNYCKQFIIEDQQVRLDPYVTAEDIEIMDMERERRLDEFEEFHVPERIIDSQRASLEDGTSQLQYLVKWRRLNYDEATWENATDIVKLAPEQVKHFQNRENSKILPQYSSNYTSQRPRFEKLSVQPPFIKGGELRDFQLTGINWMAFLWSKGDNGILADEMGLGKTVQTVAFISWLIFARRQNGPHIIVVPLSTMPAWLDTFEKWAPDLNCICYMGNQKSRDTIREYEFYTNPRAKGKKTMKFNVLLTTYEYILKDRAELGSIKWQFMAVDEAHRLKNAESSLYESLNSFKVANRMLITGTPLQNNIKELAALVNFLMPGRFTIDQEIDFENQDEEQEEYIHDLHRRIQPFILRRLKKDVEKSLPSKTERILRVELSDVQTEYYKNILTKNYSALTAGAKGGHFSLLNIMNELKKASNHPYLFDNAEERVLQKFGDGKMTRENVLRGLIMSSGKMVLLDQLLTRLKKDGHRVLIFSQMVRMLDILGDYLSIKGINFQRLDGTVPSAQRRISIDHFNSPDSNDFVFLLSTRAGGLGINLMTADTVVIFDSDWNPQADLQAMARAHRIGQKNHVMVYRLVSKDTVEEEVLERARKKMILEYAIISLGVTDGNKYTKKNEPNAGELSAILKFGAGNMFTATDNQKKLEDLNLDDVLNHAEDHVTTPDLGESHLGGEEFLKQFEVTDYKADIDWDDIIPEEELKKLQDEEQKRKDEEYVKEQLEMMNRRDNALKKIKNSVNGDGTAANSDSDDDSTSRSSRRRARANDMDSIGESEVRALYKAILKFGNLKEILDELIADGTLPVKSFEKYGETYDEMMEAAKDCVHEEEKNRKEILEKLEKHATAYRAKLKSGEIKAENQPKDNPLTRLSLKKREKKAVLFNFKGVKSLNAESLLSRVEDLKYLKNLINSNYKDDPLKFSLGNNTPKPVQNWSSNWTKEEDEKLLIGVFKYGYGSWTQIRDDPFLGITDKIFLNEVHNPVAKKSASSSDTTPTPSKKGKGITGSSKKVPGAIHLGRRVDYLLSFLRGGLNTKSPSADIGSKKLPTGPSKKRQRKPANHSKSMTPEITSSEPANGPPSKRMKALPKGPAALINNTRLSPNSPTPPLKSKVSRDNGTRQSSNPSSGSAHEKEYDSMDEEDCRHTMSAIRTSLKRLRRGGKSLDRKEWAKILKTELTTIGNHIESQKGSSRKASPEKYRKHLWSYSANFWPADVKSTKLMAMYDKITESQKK

Sialic acid-binding Ig-like lectin 9 (Homo sapiens), sequence (Q9Y336 whole entry): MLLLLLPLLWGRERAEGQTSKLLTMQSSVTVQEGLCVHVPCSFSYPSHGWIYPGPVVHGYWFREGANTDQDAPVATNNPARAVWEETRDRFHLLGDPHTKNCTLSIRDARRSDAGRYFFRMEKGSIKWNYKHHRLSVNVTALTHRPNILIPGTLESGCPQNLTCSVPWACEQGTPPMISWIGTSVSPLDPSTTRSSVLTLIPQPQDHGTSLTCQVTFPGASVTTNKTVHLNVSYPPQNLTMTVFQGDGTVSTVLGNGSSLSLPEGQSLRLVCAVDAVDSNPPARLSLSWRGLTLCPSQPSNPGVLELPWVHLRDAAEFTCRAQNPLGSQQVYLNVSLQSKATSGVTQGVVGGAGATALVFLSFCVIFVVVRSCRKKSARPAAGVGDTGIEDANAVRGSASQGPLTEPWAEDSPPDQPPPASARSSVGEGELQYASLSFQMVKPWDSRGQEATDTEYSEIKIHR
Protein translocase subunit SecA (Escherichia coli (strain K12)), sequence (P10408 whole entry): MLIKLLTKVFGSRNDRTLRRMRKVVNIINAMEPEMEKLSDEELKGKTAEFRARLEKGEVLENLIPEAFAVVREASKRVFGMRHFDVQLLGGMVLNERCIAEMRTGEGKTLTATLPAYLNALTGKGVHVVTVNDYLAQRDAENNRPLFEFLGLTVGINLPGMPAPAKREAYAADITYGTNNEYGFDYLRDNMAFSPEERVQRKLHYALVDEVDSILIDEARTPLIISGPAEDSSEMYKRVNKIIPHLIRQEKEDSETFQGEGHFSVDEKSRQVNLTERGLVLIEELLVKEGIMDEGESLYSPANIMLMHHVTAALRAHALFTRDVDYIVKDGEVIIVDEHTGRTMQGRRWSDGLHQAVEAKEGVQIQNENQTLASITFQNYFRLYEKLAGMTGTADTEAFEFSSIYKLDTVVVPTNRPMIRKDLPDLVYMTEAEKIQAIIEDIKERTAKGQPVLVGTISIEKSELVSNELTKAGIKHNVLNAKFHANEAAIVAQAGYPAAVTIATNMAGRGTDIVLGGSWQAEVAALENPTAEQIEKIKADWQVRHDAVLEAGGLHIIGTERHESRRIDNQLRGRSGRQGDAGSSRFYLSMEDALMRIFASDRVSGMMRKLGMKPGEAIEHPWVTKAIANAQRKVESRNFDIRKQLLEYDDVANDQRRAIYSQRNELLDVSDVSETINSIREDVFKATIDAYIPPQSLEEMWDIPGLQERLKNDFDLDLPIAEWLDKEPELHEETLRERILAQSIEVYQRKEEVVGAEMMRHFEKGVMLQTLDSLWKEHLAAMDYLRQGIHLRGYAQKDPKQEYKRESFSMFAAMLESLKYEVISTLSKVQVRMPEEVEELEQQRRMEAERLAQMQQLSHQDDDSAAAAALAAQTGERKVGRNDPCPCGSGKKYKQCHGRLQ

Row | SMILES | Percent Effect [1] [%] | Percent Effect [2] [%] | Percent Effect [3] [%] | Percent Effect [4] [%] | Percent Effect (Trypanosoma cruzi) [%] | Percent Effect [5] [%] | Percent Effect [6] [%] | Percent Effect (Homo sapiens) [%] | Percent Effect [7] [%] | Percent Effect [8] [%] | Percent Effect [9] [%]
1 | CCc1nc(C2CCCN(C(=O)c3ccc4c(c3)nnn4C)C2)no1 (stereo not given) | -9.33 | 18.2 | -4.8 | -5.84 | 5.19 | -4.42 | 14.3 | 5.49 | -10.5 | 21.2 | -20.9
2 | COc1ccc(-c2cnc(CN3CCn4c(C)nnc4C3)o2)cc1 | -8.18 | 5.26 | -2.37 | 6.41 | 10.9 | -3.06 | 7.18 | 11.6 | 6.37 | 19.5 | -14.7
3 | CCc1nc(CN(Cc2cccs2)CC2CCCO2)no1 (stereo not given) | -0.473 | -11.4 | 2.16 | 0.0835 | -0.308 | 2.37 | 4.29 | 10.4 | -3.12 | 5.06 | 3.56
4 | CCOC(=O)[C@]12CCCN(Cc3nccs3)C[C@H]1CN(C(C)=O)C2 | -1.26 | 5.2 | -1.96 | -4.79 | -9.17 | -0.645 | 15.7 | 7.39 | 0 | 6.41 | -6.7
5 | Cc1cc(C)n(CC2CN(CC(=O)Nc3c(C)n[nH]c3C)CCO2)n1 (stereo not given) | -3.28 | 15.6 | 2.77 | 0.0825 | -8.61 | 0 | 10.5 | 24.1 | 6.8 | 12.2 | -3.32
6 | Cc1csc(N2CCCN(C(=O)C(C(C)C)n3cncn3)CC2)n1 (stereo not given) | -1.03 | 13.5 | 0.997 | -3.98 | -5.29 | 3.51 | 10.9 | 19.3 | 6.93 | 15.8 | -2.71
7 | CN(C)CCN1C[C@@H]2CN(C(=O)c3ccsc3)C[C@@H]2C1=O | -7.36 | 5.2 | 0.643 | 5.55 | -3.25 | 0 | 5.66 | 20.3 | 0 | 1.24 | 1.29
8 | Cc1ccc(F)cc1S(=O)(=O)N(C)CC(N)=O | -2.13 | 11 | -2.95 | 2.8 | -1.19 | -2.79 | 14.8 | -1.31 | 9.38 | 16.1 | -0.907
9 | Cc1cc(=O)n(CC(=O)NCC2CCCO2)c(-c2ccc(F)cc2)n1 (stereo not given) | -8.1 | 0 | 1.45 | -2.38 | -3.83 | 2.76 | 7.49 | 22.5 | -1.07 | -3.7 | 3.12
10 | COc1ccc(CNC(=O)c2nn(C)c3c2CS(=O)(=O)CC3)cc1OC | -1.94 | 6.67 | 4.43 | 3.41 | -2.16 | -11.8 | 14.8 | 5.39 | 3.17 | 17.9 | -9.43
11 | c1ccc(-c2ncc(CNC3CCc4ncnn4C3)cn2)cc1 (stereo not given) | -5 | 8.86 | 6.48 | -1.35 | -1.33 | 9.25 | 3.26 | -3.68 | 7.29 | 10.1 | -13.8
12 | Cn1ccnc1CN1CCN(CC(O)c2cccc(F)c2)CC1 (stereo not given) | -1.52 | 18.2 | -1.07 | 4.38 | -0.49 | -1.9 | 15.4 | -1.78 | 6.67 | 18.8 | -11.3
13 | CCC[C@@H]1CN(S(=O)(=O)c2ccc(C)c(F)c2)C[C@H]1N(C)C | -4.83 | 2.67 | -4.64 | -1.02 | -8.86 | 2.08 | 16.2 | 3.61 | 1.64 | 6.17 | -7.9
14 | CCS(=O)(=O)c1ccccc1N1CCC(NC(C)=O)CC1 | -2.22 | 21.6 | -1.79 | 2.67 | -5.11 | -4.25 | -19.4 | 11.3 | 6.93 | 13.4 | 0.794
15 | O=C(NC1CC1)[C@H]1C[C@@H]2CCN(CCc3ccccc3)C[C@H]2O1 | 2.18 | 10.7 | 9.4 | -8.83 | -7.28 | 2.56 | 4.85 | 4.51 | 1.06 | 11.5 | -2.58
16 | CC(O)CN1CCC(CNCc2c[nH]nc2C(C)(C)C)CC1 (stereo not given) | -6.44 | 18.9 | -5.82 | 1.39 | -6.7 | -2 | 11.9 | 13.9 | 4.43 | 3.7 | -9.13
17 | CCN(C(=O)Nc1cccnc1OC)C1CC1 | -6.66 | 15.6 | -6.43 | 15.2 | 5.24 | -3.2 | 7.6 | 5.42 | 4.85 | 19.5 | -9.65
18 | Cc1cnn(CC2CCCCN2CC(=O)Nc2c(C)n[nH]c2C)c1 (stereo not given) | -3.93 | 6.33 | 8.13 | 0.215 | -4.62 | -5.81 | 6.86 | 16.1 | 1.04 | 10.1 | -14.4
19 | CNC(=O)C1(CCCc2cccnc2)CCCCN1 (stereo not given) | -1.25 | 23 | 5.4 | -8.22 | 3.95 | 0.696 | 17.6 | 19 | 1.07 | 9.09 | -15.7
20 | CNS(=O)(=O)CCCN1CCCC1c1cc(C)on1 (stereo not given) | -2.37 | 0 | 1.65 | -3.19 | -3.68 | -1.52 | 4.5 | 13.8 | 0.493 | -3.8 | 0.192
